This is a sample that favours compounds with a hit; in the whole collection about 2.9% have one here.
PG9 binder: PG9 antibody binding by small molecule; TR-FRET gp120-PG9 antibody binding; inhibition, % at 6.7 µM; 360,000 tested, 0.43% active; in the data active = inhibition above about 8.5%
Rev-erbA mod: modulates human Rev-erb alpha binding to DNA | AID 1259318 | 370,000 tested, 0.79% active | activity, % at 10 µM | P20393 | Rev-erbα–FITC-DNA binding, fluorescence polarization, 90 min;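 active = activity above about 14%, limit read from the data; passing the limit was not always enough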;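 note: 0% = DMSO wells with 35 nM protein and 100% = DMSO wells with 750 nM protein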
Target sequence (P20393 whole entry, looked up): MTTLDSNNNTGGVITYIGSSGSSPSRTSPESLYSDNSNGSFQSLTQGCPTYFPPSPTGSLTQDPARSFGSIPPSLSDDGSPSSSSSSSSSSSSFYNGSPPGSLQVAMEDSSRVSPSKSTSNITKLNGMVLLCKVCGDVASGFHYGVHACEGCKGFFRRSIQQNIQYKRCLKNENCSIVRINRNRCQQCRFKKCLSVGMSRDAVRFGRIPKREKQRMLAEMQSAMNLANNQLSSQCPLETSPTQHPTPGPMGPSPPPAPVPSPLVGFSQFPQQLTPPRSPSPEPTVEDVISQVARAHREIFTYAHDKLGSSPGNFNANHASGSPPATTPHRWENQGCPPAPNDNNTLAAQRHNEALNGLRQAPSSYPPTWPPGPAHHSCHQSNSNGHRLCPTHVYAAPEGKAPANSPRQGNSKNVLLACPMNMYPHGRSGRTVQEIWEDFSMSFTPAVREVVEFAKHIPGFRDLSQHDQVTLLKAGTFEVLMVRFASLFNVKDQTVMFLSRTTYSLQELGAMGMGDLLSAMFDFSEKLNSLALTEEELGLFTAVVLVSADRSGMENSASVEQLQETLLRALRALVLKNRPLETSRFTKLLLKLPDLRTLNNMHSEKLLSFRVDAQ
PGE2 EP2 inh: EP2 receptor (human) inhibition; 260,000 tested, 0.52% active; P43116; C6 glioma cells expressing human EP2, cAMP TR-FRET; cells stimulated with saturating PGE2; inhibition, % at 25 µM;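 active = percent inhibition above 40 after rounding to a whole number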;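 note: rat C6 glioma host cells with rolipram phosphodiesterase inhibitor present; the protocol text gives 20 µM as final concentration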
SKN-1 block: C. elegans SKN-1 inhibition; 360,000 tested, 0.49% active; C. elegans VP596 Pgst-4::GFP/RFP ratio, acrylamide-induced, 24 h; AID 624304; inhibition, % at 21.8 µM;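 active = interference check ratio from 0.5 to 1.5 plus GFP to RFP signal ratio inhibition reaching or exceeding a fixed threshold, cut at about 30% in these data, passing the limit was not always enough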
EP2 mod: EP2 receptor (human) modulation; P43116; EP2-expressing cells, cAMP HTRF FRET, PGE2 co-stimulation; induction, % at 25 µM; 260,000 tested, 0.83% active;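 active = compounds whose cAMP rise, as percent of the full-agonist control response, exceeds 60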;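 note: rat C6 glioma line stably carrying human EP2 under a CMV promoter; the protocol text gives 20 µM as final concentration; 100% = response of wells given 1 µM PGE2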
RAM inhibit: blocks the yeast RAM network. inhibition, % at 50 µM. 190,000 tested, 1.8% active. S. cerevisiae dse1pr::URA3 reporter, 5-FOA growth OD615, 2 d; analog-sensitive cbk1-as2 kinase mutant strain;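 active = inhibition above a set limit, 3 SD over mean compound inhibition, cut at about 8.4% in these data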;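 note: 0% = DMSO-only wells with no growth and 100% = 10 µM 1-NA-PP1 full growth; inhibition rescues growth on 5-FOA so higher OD means more RAM inhibition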
NR1D1 mod conf: Rev-erb alpha (human) modulation, hit confirmation | shares compounds with Rev-erbA mod | Rev-erb alpha FITC-DNA binding, fluorescence polarization, 90 min | activation, % at 25 µM | 3,000 tested, 61% active | AID 1259319;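 active = activation at or above a set limit, or at least 3 SD above the negative control mean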;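 note: 0% = 35 nM protein with DMSO and 100% = 750 nM protein high control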
RORg DNA counter: RORgamma DNA-binding activity, dose-response counter-screen; purified RORgamma protein-FITC-DNA binding, fluorescence polarization; 910 tested, 8% active; shares compounds with Rev-erbA mod; IC50, µM;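 active = Compounds whose fitted half-maximal concentration for disrupting protein-DNA binding is below 10 micromolar; the record names Rev-erb in its text, so the target is in doubt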
* hit, by the source's call; ! = a repeat was not active.

Screening COc1ccccc1NC(=O)c1ccc(COc2ccc3c(c2)CCC3)cc1 returned PG9 binder 3, Rev-erbA mod 1, PGE2 EP2 inh 5, SKN-1 block 1, EP2 mod 22 and RAM inhibit 8.
Screening CCc1nc(SCC(=O)N2CCCc3ccccc32)c2ccccc2n1 returned PGE2 EP2 inh 9 and EP2 mod 34.
For CCCCOc1ccc(C(=O)n2ccc3ccc(-c4ccc5ccn(Cc6ccc(OC)cc6)c5c4)cc32)cc1 the results were Rev-erbA mod 35* and NR1D1 mod conf 6.
`N#Cc1ccc(-c2cccnc2)nc1SCc1ccc(Cl)cc1Cl` gave PG9 binder -2, Rev-erbA mod 20*, PGE2 EP2 inh 8, SKN-1 block 13, EP2 mod 50, RAM inhibit 4 and NR1D1 mod conf 6.
`Cc1cccc(C(=O)OCc2cc(=O)oc3c(C)c(C)ccc23)c1O` gave SKN-1 block -11.
Cc1cc(OCC(=O)Nc2ccccn2)c2c(C)c(C)c(=O)oc2c1 was read as PG9 binder -1, Rev-erbA mod 33*, SKN-1 block -7 and NR1D1 mod conf 2.
Screening COc1ccc(/C(O)=C2/C(=O)C(=O)N(C)C2c2ccccc2)cc1OC (stereo not drawn) returned PGE2 EP2 inh 16 and EP2 mod 49.
Screening Cc1cccc2cc(CN(Cc3cccnc3)C(=S)NCCc3ccccc3)c(=O)[nH]c12 returned PGE2 EP2 inh 28 and EP2 mod -18.
Cc1cccc(NC(=O)C2CCN(c3cnccn3)CC2)c1C was read as PGE2 EP2 inh 13 and EP2 mod 21.
For COCCn1cc(CN2CCC(NC(C)=O)(c3ccccc3F)CC2)c2ccccc21 the results were PGE2 EP2 inh 3 and EP2 mod -5.
CC(C)NC(=O)c1ccccc1NC(=O)c1sc2ccccc2c1Cl was read as PGE2 EP2 inh 7 and EP2 mod -5.
Screening COc1ccc(NC(=O)C2CCN(c3cnccn3)CC2)cc1 returned PGE2 EP2 inh 10 and EP2 mod -40.
For COc1ccc(N2CCN(C(=O)Cn3c(=O)[nH]c4ccccc4c3=O)CC2)cc1 the results were PG9 binder -1, Rev-erbA mod 0, PGE2 EP2 inh 2, EP2 mod -44 and RAM inhibit 2.
COc1ccc(Cn2ccc3ccc(-c4ccc5ccn(C(=O)c6ccccc6OC)c5c4)cc32)cc1 was read as Rev-erbA mod 71*, NR1D1 mod conf 63* and RORg DNA counter >40.
For N#Cc1c(N2CCOCC2)nsc1-c1ccc(C(F)(F)F)cc1 the results were PG9 binder 5, Rev-erbA mod 22*, PGE2 EP2 inh 22, SKN-1 block 4, EP2 mod 5 and NR1D1 mod conf 16.
For COc1ccc(C(=O)Nc2ccc(N3CCN(c4ccc(OC)cc4)CC3)c(C#N)c2)cc1 the results were PG9 binder -1, Rev-erbA mod 84*, PGE2 EP2 inh 12, SKN-1 block 2, EP2 mod 29, RAM inhibit 4 and NR1D1 mod conf 56*.
Screening CN(C)c1nc(-c2cccnc2)nc(-c2ccccc2)c1C#N returned PG9 binder -2, Rev-erbA mod 37*, SKN-1 block 18, NR1D1 mod conf 29* and RORg DNA counter >40.
Screening N#Cc1c(N2CCSCC2)nsc1-c1ccccc1Cl returned PG9 binder 4, Rev-erbA mod 23*, SKN-1 block 10 and NR1D1 mod conf 28*.
`COc1ccc(-c2nc3cnccn3c2NCc2ccco2)cc1CO` gave EP2 mod -51.
Screening CCc1ccc(-c2cc(C(F)(F)F)n3nc(C(=O)Nc4c(C)nn(Cc5ccccc5Cl)c4C)cc3n2)s1 returned PG9 binder -4, Rev-erbA mod 72*, PGE2 EP2 inh 11, SKN-1 block 2, EP2 mod 22, RAM inhibit 5, NR1D1 mod conf 38* and RORg DNA counter >40.
For COc1ccc(NC(=O)C2CCCN(S(=O)(=O)c3ccc4[nH]c(=O)ccc4c3)C2)cc1OC (stereo not drawn) the results were PG9 binder 7, Rev-erbA mod 23*, SKN-1 block 19 and NR1D1 mod conf 0.
For Cc1ccc2nc(SCC(=O)N3c4ccccc4CC3C)c(C)cc2c1 (stereo not drawn) the results were PG9 binder 0, Rev-erbA mod 28*, PGE2 EP2 inh 14, SKN-1 block -3, EP2 mod 42, RAM inhibit 2 and NR1D1 mod conf 8.
`O=c1oc(-c2ccc(O)c(O)c2)cc2cccc(O)c12` gave PG9 binder 0, Rev-erbA mod -1 and SKN-1 block 5.
`O=S(=O)(c1ccc2nc(N3CCN(c4ccccc4F)CC3)ccc2c1)N1CCCCC1` gave PG9 binder 0, Rev-erbA mod 41*, SKN-1 block 21, NR1D1 mod conf 31* and RORg DNA counter >40.
Cc1ccc(NC(=O)CSc2nc(-c3ccco3)c(C#N)c(=O)[nH]2)cc1 was read as PGE2 EP2 inh 8 and EP2 mod 10.
For Cc1nc(N2CCN(S(=O)(=O)c3ccccc3)CC2)c2cc(-c3ccccc3)sc2n1 the results were PG9 binder 0, Rev-erbA mod 44*, PGE2 EP2 inh 25, SKN-1 block 8, EP2 mod 14, RAM inhibit 5 and NR1D1 mod conf 28*.
CCOc1ncccc1C(=O)OCc1cc(=O)oc2c(C)c(C)ccc12 was read as PG9 binder -2, Rev-erbA mod 34*, PGE2 EP2 inh 7, SKN-1 block -6, EP2 mod 21, RAM inhibit 3 and NR1D1 mod conf 6.
`COc1ccc(-c2cc(C(F)(F)F)nc(SCC(=O)Nc3cccc4ccccc34)n2)cc1OC` gave PGE2 EP2 inh 10 and EP2 mod 20.
For Cc1cnc(C(=O)N2CCCC(c3ncncc3-c3ccncc3)C2)cn1 (stereo not drawn) the results were EP2 mod 7.
COc1cc(-c2nn3c(Cc4ccccc4)nnc3s2)cc(OC)c1OC was read as PG9 binder -2, Rev-erbA mod 3, PGE2 EP2 inh 5, SKN-1 block 7, EP2 mod 42 and RAM inhibit 4.

From PubChem BioAssay
